In PubChem BioAssay (NCI):
The panel holds about 79,000 compounds, 15% with a hit somewhere; the sample as a whole holds those more often. Unmarked numbers belong to inactive results. Activity calls are given as the source filed them. Cut-off read from the data, not from the text of the source: active = growth inhibition above about 70%; inactive = the rest.

Test: NCI Yeast Anticancer Drug Screen. Data for the rad14 strain (AID 159);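 note: 0% = growth of vehicle-treated control cultures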
Conditions: S. cerevisiae rad14 strain growth inhibition, hits give high values
Protocol: Growth inhibition of yeast strains with defined genetic alterations is measured as a screen for potential anti-cancer activity. Selected strains with alterations in DNA damage repair or cell cycle control were exposed to compounds and growth inhibition was measured relative to vehicle treated controls. The strain used in this assay is rad14

## CCCCCCCCCCCCCC[N+](C)(CC(=O)[O-])Cc1ccccc1 (stereo not given)
At 1.2 µM
  growth inhibition: 10%
At 3.7 µM
  growth inhibition: 30%
At 11.0 µM
  growth inhibition: 100% (active)
At 33.0 µM
  growth inhibition: 99% (active)
At 100.0 µM
  growth inhibition: 99% (active)

## O=C(N=Nc1ccccc1Cl)NNc1ccccc1Cl
At 1.2 µM
  growth inhibition: -3%
At 3.7 µM
  growth inhibition: -9%
At 11.0 µM
  growth inhibition: -2%
At 33.0 µM
  growth inhibition: 5%
At 100.0 µM
  growth inhibition: 11%

## Cn1c2ccccc2c(=O)c2cc(NC(=O)CCCCC(=O)Nc3ccc4c(c3)c(=O)c3ccccc3n4C)ccc21
At 1.2 µM
  growth inhibition: -1%
At 3.7 µM
  growth inhibition: 3%
At 11.0 µM
  growth inhibition: 3%
At 33.0 µM
  growth inhibition: 17%
At 100.0 µM
  growth inhibition: 58%

## CCC/C(Cl)=N\OC(=O)Nc1ccc(Br)cc1
At 1.2 µM
  growth inhibition: 32%
At 3.7 µM
  growth inhibition: 33%
At 11.0 µM
  growth inhibition: 90% (active)
At 33.0 µM
  growth inhibition: 98% (active)
At 100.0 µM
  growth inhibition: 99% (active)

## CCC#CCCCOC(=O)c1cc([N+](=O)[O-])cc([N+](=O)[O-])c1
At 1.2 µM
  growth inhibition: -5%
At 3.7 µM
  growth inhibition: -6%
At 11.0 µM
  growth inhibition: 1%
At 33.0 µM
  growth inhibition: 79% (active)
At 100.0 µM
  growth inhibition: 99% (active)

## CC(C)c1cc(C(C)C)c(O)c(C([O-])[O-])c1.CC(C)c1cc(C(C)C)c(O)c(C([O-])[O-])c1.CC(C)c1cc(C(C)C)c(O)c(C([OH2+])[OH2+])c1.CC(C)c1cc(C(C)C)c(O)c(C([OH2+])[OH2+])c1.[Cu+2].[Cu+2].[OH3+].[OH3+]
At 1.2 µM
  growth inhibition: 5%
At 3.7 µM
  growth inhibition: 14%
At 11.0 µM
  growth inhibition: 29%
At 33.0 µM
  growth inhibition: 64%
At 100.0 µM
  growth inhibition: 93% (active)

## O=C(NCCCNCCCNC(=O)c1cc(-c2ccccc2)nc2ccccc12)c1cc(-c2ccccc2)nc2ccccc12
At 1.2 µM
  growth inhibition: -1%
At 3.7 µM
  growth inhibition: -1%
At 11.0 µM
  growth inhibition: 4%
At 33.0 µM
  growth inhibition: 58%
At 100.0 µM
  growth inhibition: 82% (active)

## COc1cc2ccc(/C=C\[N+](=O)[O-])cc2cc1OC
At 1.2 µM
  growth inhibition: -26%
At 3.7 µM
  growth inhibition: -39%
At 11.0 µM
  growth inhibition: -18%
At 33.0 µM
  growth inhibition: 97% (active)
At 100.0 µM
  growth inhibition: 95% (active)
